Experimental data from PubChem BioAssay (EPA / NIEHS).
Calls of active or inactive are those of the source. The calls were made as follows: active = hit-call score of the fitted dose curve at least 0.9, where 1 is the maximum; inactive = score below 0.9.

Experiments:
[1] = read-out: Tissue Factor, F3 (gene 2152); assay: BSK_CASM3C_TissueFactor: BioMAP Diversity Plus: CASM3C Assay for Tissue Factor Biomarker Activity (AID 2283052); settings: primary human coronary artery smooth muscle cells; actives raise or lower the signal;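 also: cell surface tissue factor protein level read by ELISA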
[2] = read-out: Interferon-gamma inducible Protein 10 (IP10), CXCL10 (gene 3627); assay: BSK_hDFCGF_IP10: BioMAP Diversity Plus: hDFCGF Assay for Interferon-gamma inducible Protein 10 (IP10) Biomarker Activity (AID 2283053); settings: primary human foreskin fibroblasts; actives raise or lower the signal
Outline: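 Primary foreskin fibroblasts, human; 24 h compound exposure; IP-10 by ELISA; bidirectional fit vs DMSO.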

[3] = read-out: Urokinase-type plasminogen activator receptor (uPAR), PLAUR (gene 5329); assay: BSK_CASM3C_uPAR: BioMAP Diversity Plus: CASM3C Assay for Urokinase-type plasminogen activator receptor (uPAR) Biomarker Activity (AID 2283054); settings: primary human coronary artery smooth muscle cells; actives raise or lower the signal;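 also: cell-surface uPAR protein level quantified by ELISA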
[4] = read-out: Vascular cell adhesion molecule 1 (VCAM1), VCAM1 (gene 7412); assay: BSK_CASM3C_VCAM1: BioMAP Diversity Plus: CASM3C Assay for Vascular cell adhesion molecule 1 (VCAM1) Biomarker Activity (AID 2283055); settings: primary human coronary artery smooth muscle cells; actives raise or lower the signal;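 also: VCAM-1 protein level quantified by ELISA on the cells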
[5] = read-out: Interleukin-8 (IL8), CXCL8 (gene 3576); assay: BSK_hDFCGF_IL8: BioMAP Diversity Plus: hDFCGF Assay for Interleukin-8 (IL8) Biomarker Activity (AID 2283058); settings: primary human foreskin fibroblasts; actives raise or lower the signal
Outline: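 Cells used are human skin primary fibroblasts. Chemical is added, cultures run 24 h, then IL-8 is quantified by ELISA, and gain or loss versus DMSO control is fitted in both directions.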

[6] = read-out: Macrophage colony-stimulating factor (MCSF), CSF1 (gene 1435); assay: BSK_hDFCGF_MCSF: BioMAP Diversity Plus: hDFCGF Assay for Macrophage colony-stimulating factor (MCSF) Biomarker Activity (AID 2283060); settings: primary human foreskin fibroblasts; actives raise or lower the signal
Outline: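 Primary human foreskin fibroblasts dosed with chemical; 24 h later, M-CSF quantified by ELISA; curves fitted in both directions vs DMSO negative control.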

[7] = BSK_hDFCGF_SRB: Viability Assessment in the BioMAP Diversity Plus: hDFCGF Assay (AID 2283061); settings: primary human foreskin fibroblasts;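 also: cells exposed to compound for 24 h before the read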
Outline: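 Readout is SRB absorbance at 560 nm, reflecting total protein in parallel cultures of human foreskin fibroblasts harvested 24 h after chemical dosing. Activity was fitted bidirectionally relative to DMSO.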

[8] = read-out: TIMP metallopeptidase inhibitor 1 (TIMP1), TIMP1 (gene 7076); assay: BSK_hDFCGF_TIMP1: BioMAP Diversity Plus: hDFCGF Assay for TIMP metallopeptidase inhibitor 1 (TIMP1) Biomarker Activity (AID 2283062); settings: primary human foreskin fibroblasts; actives raise or lower the signal
Outline: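 Human skin fibroblasts (primary), hDFCGF system; compound exposure 24 h; TIMP-1 by ELISA; bidirectional fit vs DMSO negative control; overt cytotoxicity by SRB in parallel wells.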

[9] = read-out: Monokine induced gamma interferon (MIG), CXCL9 (gene 4283); assay: BSK_hDFCGF_MIG: BioMAP Diversity Plus: hDFCGF Assay for Monokine induced gamma interferon (MIG) Biomarker Activity (AID 2283063); settings: primary human foreskin fibroblasts; actives raise or lower the signal
Outline: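 Chemicals were added to primary human foreskin fibroblast cultures, which were sampled 24 h later. MIG levels were then quantified by ELISA and responses fitted in both directions relative to DMSO.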

[10] = read-out: Matrix Metallopeptidase 1 (MMP1), MMP1 (gene 4312); assay: BSK_hDFCGF_MMP1: BioMAP Diversity Plus: hDFCGF Assay for Matrix Metallopeptidase 1 (MMP1) Biomarker Activity (AID 2283064); settings: primary human foreskin fibroblasts; actives raise or lower the signal
Outline: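 Primary human foreskin fibroblasts in the hDFCGF system were dosed with test chemical, and MMP1 was measured by ELISA 24 h later. Values come from bidirectional curve fitting against the DMSO baseline.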

[11] = read-out: Vascular cell adhesion molecule 1 (VCAM1), VCAM1 (gene 7412); assay: BSK_hDFCGF_VCAM1: BioMAP Diversity Plus: hDFCGF Assay for Vascular cell adhesion molecule 1 (VCAM1) Biomarker Activity (AID 2283065); settings: primary human foreskin fibroblasts; actives raise or lower the signal;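 as to AC50: VCAM-1 protein level quantified by ELISA after 24 h chemical exposure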
Outline: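 Human foreskin fibroblast primary cells, chemical exposure 24 h; VCAM-1 by ELISA; bidirectional fit, DMSO = negative control/baseline.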

[12] = read-out: Plasminogen activator inhibitor-1 (PAI1), SERPINE1 (gene 5054); assay: BSK_hDFCGF_PAI1: BioMAP Diversity Plus: hDFCGF Assay for Plasminogen activator inhibitor-1 (PAI1) Biomarker Activity (AID 2283066); settings: primary human foreskin fibroblasts; actives raise or lower the signal
Outline: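 Primary dermal fibroblasts (human foreskin), hDFCGF system; compound 24 h; PAI-1 by ELISA; bidirectional fit vs DMSO control.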

[13] = read-out: Intercellular Adhesion Molecule 1 (ICAM1), ICAM1 (gene 3383); assay: BSK_KF3CT_ICAM1: BioMAP Diversity Plus: KF3CT Assay for Intercellular Adhesion Molecule 1 (ICAM1) Biomarker Activity (AID 2283067); settings: primary human keratinocytes with fibroblasts; actives raise or lower the signal
Outline: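 ICAM-1 levels are measured by ELISA 24 h after dosing a primary human co-culture of keratinocytes and foreskin fibroblasts. Activity in either direction is fitted relative to DMSO vehicle.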

[14] = read-out: Interferon-gamma inducible Protein 10 (IP10), CXCL10 (gene 3627); assay: BSK_KF3CT_IP10: BioMAP Diversity Plus: KF3CT Assay for Interferon-gamma inducible Protein 10 (IP10) Biomarker Activity (AID 2283068); settings: primary human keratinocytes with fibroblasts; actives raise or lower the signal
Outline: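 In a primary skin co-culture of keratinocytes and fibroblasts, IP-10 is quantified by ELISA at 24 h after dosing. SRB staining of parallel wells monitors overt toxicity. Curves are fitted both directions against DMSO.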

[15] = BSK_KF3CT_SRB: Viability Assessment in the BioMAP Diversity Plus: KF3CT Assay (AID 2283069); settings: primary human keratinocytes with fibroblasts;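 also: total protein by sulforhodamine B staining as a cytotoxicity measure; read 24 h after compound addition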
Outline: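 Human primary keratinocyte plus foreskin fibroblast co-culture exposed to chemicals for 24 h. Total protein measured by 0.1% sulforhodamine B staining after 10% TCA fixation, read at 560 nm; bidirectional fitting versus DMSO baseline.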

[16] = read-out: Interleukin-1 alpha (IL1a), IL1A (gene 3552); assay: BSK_KF3CT_IL1a: BioMAP Diversity Plus: KF3CT Assay for Interleukin-1 alpha (IL1a) Biomarker Activity (AID 2283070); settings: primary human keratinocytes with fibroblasts; actives raise or lower the signal
Outline: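 Human keratinocyte plus foreskin fibroblast primary co-culture, sampled 24 h after chemical dosing. IL-1a measured by ELISA; responses fitted bidirectionally against DMSO baseline (negative control), so gain or loss of signal both count.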

[17] = read-out: TIMP metallopeptidase inhibitor 2 (TIMP2), TIMP2 (gene 7077); assay: BSK_KF3CT_TIMP2: BioMAP Diversity Plus: KF3CT Assay for TIMP metallopeptidase inhibitor 2 (TIMP2) Biomarker Activity (AID 2283071); settings: primary human keratinocytes with fibroblasts; actives raise or lower the signal
Outline: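 Cells: human keratinocytes co-cultured with foreskin fibroblasts. Treat with chemical, 24 h. Measure TIMP-2 by ELISA; fit curves bidirectionally vs DMSO baseline.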

[18] = read-out: Epidermal growth factor receptor (EGFR), EGFR (gene 1956); assay: BSK_hDFCGF_EGFR: BioMAP Diversity Plus: hDFCGF Assay for Epidermal growth factor receptor (EGFR) Biomarker Activity (AID 2283057); settings: primary human foreskin fibroblasts; actives raise or lower the signal
Outline: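 hDFCGF system, primary human foreskin fibroblasts; compound 24 h; EGFR measured by ELISA; DMSO = negative control/baseline; bidirectional fitting.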

[19] = BSK_hDFCGF_Proliferation: Cell Proliferation Assessment in the BioMAP Diversity Plus: hDFCGF Assay (AID 2283059); settings: primary human foreskin fibroblasts;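 also: curves fitted for both rise and fall of signal versus DMSO baseline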
Outline: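 Primary human foreskin fibroblasts, sub-confluent; […]; 10% TCA fix, 0.1% SRB stain, A560 total protein. Gain/loss fitted bidirectionally vs DMSO control.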

Measured: AC50

O=C(Nc1ccc([N+](=O)[O-])cc1Cl)c1cc(Cl)ccc1O
active: [2] 0.148 µM | [3] 0.148 µM | [6] 0.912 µM | [7] 0.063 µM | [8] 0.149 µM | [9] 0.148 µM | [10] 0.227 µM | [11] 0.148 µM | [12] 0.148 µM | [13] 1.24 µM | [14] 0.148 µM | [15] 0.148 µM | [16] 0.735 µM | [17] 0.436 µM
inactive: [1] | [4] | [5]

CCCOC(=O)NCCCN(C)C
inactive: all assays above

CC(=O)S[C@@H]1CC2=CC(=O)CC[C@]2(C)[C@H]2CC[C@@]3(C)[C@@H](CC[C@@]34CCC(=O)O4)[C@H]12
active: [2] 29.9 µM | [4] 16.8 µM | [5] 30.6 µM | [6] 10.6 µM | [7] 26.7 µM | [9] 31.2 µM | [10] 31.3 µM | [12] 10.3 µM | [14] 33.4 µM | [16] 30.7 µM
inactive: [1] | [3] | [18] | [8] | [11] | [13] | [15] | [17]

CCCCC(CC)CN1C(=O)C2C3C=CC(C3)C2C1=O (stereo not given)
active: [2] 3.97 µM | [6] 20 µM | [10] 16 µM | [14] 20 µM
not listed: [19]
inactive: all other assays above

CC1(C)C(C=C(Cl)Cl)C1C(=O)OCc1cccc(Oc2ccccc2)c1 (stereo not given)
active: [18] 8.28 µM | [19] 7.38 µM
inactive: all other assays above

Oc1ccc(C(c2ccc(O)cc2)C(Cl)(Cl)Cl)cc1
inactive: [1] | [4]
active: [2] 23.8 µM | [3] 11.3 µM | [18] 13.3 µM | [5] 31.3 µM | [19] 13.5 µM | [6] 21.5 µM | [7] 29.3 µM | [8] 14.5 µM | [9] 26.7 µM | [10] 29.7 µM | [11] 20 µM | [12] 25.4 µM | [13] 36.4 µM | [14] 33.2 µM | [15] 24.1 µM | [16] 32.9 µM | [17] 20.7 µM
